Reference: PubChem BioAssay (EPA / NIEHS)
Results filed as inconclusive are left out. Where a structure was tested more than once in an assay, its records may differ in their call. Activity calls are given as the source filed them. The calls were made as follows, unless noted: active = hit-call score of the fitted dose curve at least 0.9, where 1 is the maximum; inactive = score below 0.9.

How the values were obtained:
[1] = target: human Vitamin D Receptor (VDR), VDR (gene 7421) (UniProt P11473); assay: ATG_VDR_TRANS: Attagene TRANS-FACTORIAL HepG2 Assay for human Vitamin D Receptor (VDR) (AID 2283022; active = hit-call score of the fitted dose curve at least 0.9, where 1 is the maximum)
Sequence of human Vitamin D Receptor (VDR), VDR (gene 7421) (P11473 whole entry, looked up, the tested form may be a part): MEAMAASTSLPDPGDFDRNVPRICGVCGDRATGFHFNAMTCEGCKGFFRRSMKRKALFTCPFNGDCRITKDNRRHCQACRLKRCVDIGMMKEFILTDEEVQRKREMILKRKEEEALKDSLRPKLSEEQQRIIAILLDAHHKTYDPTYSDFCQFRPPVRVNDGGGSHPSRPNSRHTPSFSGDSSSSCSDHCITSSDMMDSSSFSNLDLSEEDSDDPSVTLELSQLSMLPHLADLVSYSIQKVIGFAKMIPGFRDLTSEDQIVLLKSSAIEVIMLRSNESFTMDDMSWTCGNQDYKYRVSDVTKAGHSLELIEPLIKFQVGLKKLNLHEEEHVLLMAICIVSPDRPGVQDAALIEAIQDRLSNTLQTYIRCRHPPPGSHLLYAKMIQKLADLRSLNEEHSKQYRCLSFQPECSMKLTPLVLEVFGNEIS
Outline: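 HepG2 cells were transiently transfected with multiple GAL4-UAS reporter units, so signal reflects exogenous chimeric receptor-Gal4 activity. After 24 h compound exposure, reporter mRNA was measured by RT-PCR, fluorescent labelling and capillary electrophoresis, fitted for gain of signal versus DMSO.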

[2] = BSK_3C_SRB: Viability Assessment in the BioMAP Diversity Plus: 3C Assay (AID 2283023); conditions: primary human endothelial cells (HUVEC);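 also: fitted both ways against DMSO so a hit may be signal rise or drop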
Outline: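 Primary human umbilical vein endothelial cells in the 3C system were read 24 h after compound dosing. Total protein was stained with 0.1% sulforhodamine B after 10% TCA fixation and read at 560 nm, with bidirectional fitting against DMSO as baseline.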

[3] = BSK_3C_Vis: BioMAP Diversity Plus: 3C Assay for Morphology Visualization (AID 2283025); conditions: primary human endothelial cells (HUVEC);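 also: fitted both ways so gain or loss versus DMSO counts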;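 as to AC50: light microscopy image of cell morphology used as background control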
Outline: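 HUVEC, 3C system; light microscopy of morphology at 24 h post-dose. Bidirectional fit vs DMSO baseline. Secondary readout, background-control function.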

[4] = read-out: Pselectin, SELP (gene 6403); assay: BSK_4H_Pselectin: BioMAP Diversity Plus: 4H Assay for Pselectin Biomarker Activity (AID 2283026); conditions: primary human endothelial cells (HUVEC); actives raise or lower the signal
Outline: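 HUVEC, 24 h chemical exposure; P-selectin read by ELISA. Bidirectional curve fit vs DMSO baseline; gain or loss of signal scored.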

[5] = BSK_4H_SRB: Viability Assessment in the BioMAP Diversity Plus: 4H Assay (AID 2283027); conditions: primary human endothelial cells (HUVEC);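 also: cells exposed to compound for 24 h before staining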;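 as to AC50: curves fitted both ways versus DMSO so AC50 may be loss or gain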
Outline: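 HUVEC, 24 h post-dose; 10% TCA fix, 0.1% SRB stain, A560 nm. Total protein = overt cytotoxicity, parallel to biomarker read. Bidirectional fit vs DMSO baseline.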

[6] = BSK_BE3C_SRB: Viability Assessment in the BioMAP Diversity Plus: BE3C Assay (AID 2283028); conditions: primary human bronchial epithelial cells;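 as to AC50: fitted both ways so AC50 may mark signal gain or loss versus DMSO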
Outline: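 Human primary bronchial epithelial cells were exposed to test chemicals for 24 h. Total protein in parallel cultures was then measured by staining with 0.1% sulforhodamine B after 10% TCA fixation, with absorbance read at 560 nm. Activity was fitted bidirectionally against DMSO.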

[7] = read-out: Thrombomodulin, THBD (gene 7056); assay: BSK_3C_Thrombomodulin: BioMAP Diversity Plus: 3C Assay for Thrombomodulin Biomarker Activity (AID 2283029); conditions: primary human endothelial cells (HUVEC); actives raise or lower the signal
Outline: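 HUVEC, 3C conditions; compound 24 h; thrombomodulin by ELISA; bidirectional curve fit vs DMSO baseline; parallel SRB total-protein staining for cytotoxicity.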

[8] = read-out: Urokinase-type plasminogen activator receptor (uPAR), PLAUR (gene 5329); assay: BSK_4H_uPAR: BioMAP Diversity Plus: 4H Assay for Urokinase-type plasminogen activator receptor (uPAR) Biomarker Activity (AID 2283030); conditions: primary human endothelial cells (HUVEC); actives raise or lower the signal
Outline: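 Primary human umbilical vein endothelial cells were exposed to chemical for 24 h before cell-surface uPAR was quantified by ELISA. Activity was fitted bidirectionally against the DMSO negative control baseline.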

[9] = read-out: Vascular endothelial growth factor receptor 2 (Homo sapiens) (UniProt P35968); assay: BSK_4H_VEGFRII: BioMAP Diversity Plus: 4H Assay for Vascular endothelial growth factor receptor 2 (VEGFR2) Biomarker Activity (AID 2283031); conditions: primary human endothelial cells (HUVEC); actives raise or lower the signal;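 as to AC50: cell-surface VEGFR2 protein level quantified by ELISA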
Outline: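 Primary human umbilical vein endothelial cells in the BioMAP 4H system were dosed with test chemical, and 24 h later VEGFRII was measured by ELISA. Activity was fitted bidirectionally against DMSO as negative control and baseline.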

[10] = read-out: Human Leukocyte Antigen - DR isotype (HLADR), HLA-DRA (gene 3122); assay: BSK_BE3C_HLADR: BioMAP Diversity Plus: BE3C Assay for Human Leukocyte Antigen - DR isotype (HLADR) Biomarker Activity (AID 2283032); conditions: primary human bronchial epithelial cells; actives raise or lower the signal
Outline: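 Primary human bronchial epithelial cells (BE3C); 24 h chemical exposure; HLA-DR by ELISA; bidirectional curve fit vs DMSO baseline.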

[11] = read-out: Vascular cell adhesion molecule 1 (VCAM1), VCAM1 (gene 7412); assay: BSK_4H_VCAM1: BioMAP Diversity Plus: 4H Assay for Vascular cell adhesion molecule 1 (VCAM1) Biomarker Activity (AID 2283033); conditions: primary human endothelial cells (HUVEC); actives raise or lower the signal
Outline: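 HUVEC, 24 h post-dose; VCAM-1 by ELISA. Bidirectional curve fit vs DMSO baseline. Parallel SRB total-protein stain (0.1% SRB after 10% TCA fixation, 560 nm) for cytotoxicity.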

[12] = read-out: Interferon-gamma inducible Protein 10 (IP10), CXCL10 (gene 3627); assay: BSK_BE3C_IP10: BioMAP Diversity Plus: BE3C Assay for Interferon-gamma inducible Protein 10 (IP10) Biomarker Activity (AID 2283034); conditions: primary human bronchial epithelial cells; actives raise or lower the signal
Outline: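 ELISA readout of IP-10 in BE3C system: primary human bronchial epithelial cells, 24 h post-dosing; bidirectional curve fit vs DMSO baseline.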

[13] = read-out: Monokine induced gamma interferon (MIG), CXCL9 (gene 4283); assay: BSK_BE3C_MIG: BioMAP Diversity Plus: BE3C Assay for Monokine induced gamma interferon (MIG) Biomarker Activity (AID 2283035); conditions: primary human bronchial epithelial cells; actives raise or lower the signal
Outline: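 Dose cells (human primary bronchial epithelial), incubate 24 h, quantify MIG by ELISA, then fit concentration–response in both directions relative to DMSO control.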

[14] = read-out: Transforming growth factor beta 1 (TGFb1), TGFB1 (gene 7040); assay: BSK_BE3C_TGFb1: BioMAP Diversity Plus: BE3C Assay for Transforming growth factor beta 1 (TGFb1) Biomarker Activity (AID 2283036); conditions: primary human bronchial epithelial cells; actives raise or lower the signal
Outline: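 Read-out: ELISA for TGF-b1 in primary human bronchial epithelial cultures, 24 h post-dose. Bidirectional curve fitting vs DMSO control; gain or loss of signal both scored.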

[15] = read-out: Plasminogen activator inhibitor-1 (PAI1), SERPINE1 (gene 5054); assay: BSK_BE3C_PAI1: BioMAP Diversity Plus: BE3C Assay for Plasminogen activator inhibitor-1 (PAI1) Biomarker Activity (AID 2283037); conditions: primary human bronchial epithelial cells; actives raise or lower the signal
Outline: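 ELISA read-out of PAI-1 from human bronchial epithelial primary cells, 24 h post-dosing; bidirectional curve fit vs DMSO baseline, gain or loss of signal scored.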

[16] = read-out: urokinase plasminogen activator (uPA), PLAU (gene 5328); assay: BSK_BE3C_uPA: BioMAP Diversity Plus: BE3C Assay for urokinase plasminogen activator (uPA) Biomarker Activity (AID 2283038); conditions: primary human bronchial epithelial cells; actives raise or lower the signal
Outline: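 Human primary bronchial epithelial cells were exposed to chemical for 24 h, then uPA levels were measured by ELISA. Responses were fitted bidirectionally against DMSO as negative control and baseline. Parallel SRB staining of total protein gauged overt cytotoxicity.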

[17] = read-out: Urokinase-type plasminogen activator receptor (uPAR), PLAUR (gene 5329); assay: BSK_BE3C_uPAR: BioMAP Diversity Plus: BE3C Assay for Urokinase-type plasminogen activator receptor (uPAR) Biomarker Activity (AID 2283039); conditions: primary human bronchial epithelial cells; actives raise or lower the signal
Outline: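 ELISA readout of uPAR on human lung primary bronchial epithelial cells, 24 h post-dosing. Bidirectional curve fit relative to DMSO vehicle baseline; gain or loss of signal both scored.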

[18] = read-out: Interleukin-6 (IL6), IL6 (gene 3569); assay: BSK_CASM3C_IL6: BioMAP Diversity Plus: CASM3C Assay for Interleukin-6 (IL6) Biomarker Activity for (AID 2283040); conditions: primary human coronary artery smooth muscle cells; actives raise or lower the signal
[19] = read-out: Tissue plasminogen activator (tPA), PLAT (gene 5327); assay: BSK_BE3C_tPA: BioMAP Diversity Plus: BE3C Assay for Tissue plasminogen activator (tPA) Biomarker Activity (AID 2283041); conditions: primary human bronchial epithelial cells; actives raise or lower the signal
Outline: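 ELISA read-out of tPA on human primary bronchial epithelial cells, 24 h post-dosing; bidirectional fit vs DMSO negative control/baseline.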

[20] = read-out: Matrix Metallopeptidase 1 (MMP1), MMP1 (gene 4312); assay: BSK_BE3C_MMP1: BioMAP Diversity Plus: BE3C Assay for Matrix Metallopeptidase 1 (MMP1) Biomarker Activity (AID 2283024); conditions: primary human bronchial epithelial cells; actives raise or lower the signal
Outline: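 ELISA read-out of MMP1 in human lung bronchial epithelial primary cultures, 24 h post-dose; bidirectional curve fit vs DMSO baseline, gain or loss of signal scored.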

Measured: AC50

CCCCC(CC)COP(=O)(OCC(CC)CCCC)OCC(CC)CCCC (stereo not given)
active: [2] 20 µM | [3] 13.7 µM | [4] 12.2 µM | [5] 20 µM | [8] 20 µM | [9] 20 µM | [11] 6.21 µM
inactive: [1] | [6] | [7] | [10] | [12] | [13] | [14] | [15] | [16] | [17] | [18] | [19]

CC(=O)[C@@]1(O)CC[C@H]2[C@@H]3CCC4=CC(=O)CC[C@]4(C)[C@H]3CC[C@@]21C
active: [20] 8.47 µM | [8] 26.6 µM | [18] 29.5 µM
inactive: [1] | [2] | [3] | [4] | [5] | [7] | [9] | [10] | [11] | [12] | [13] | [14] | [15] | [17] | [19]

CC(=O)O[C@]1(C(C)=O)CC[C@H]2[C@@H]3C=C(Cl)C4=CC(=O)[C@@H]5C[C@@H]5[C@]4(C)[C@H]3CC[C@@]21C
inactive: [1] | [3] | [4] | [6] | [7] | [9] | [11] | [18]
active: [1] 148 µM | [2] 29.8 µM | [20] 4.91 µM | [8] 14.7 µM | [10] 19.3 µM | [12] 33.4 µM | [13] 31 µM | [14] 31.5 µM | [15] 20 µM | [17] 32.4 µM | [19] 34.9 µM

O=C(O)c1[nH]n(-c2ccc(S(=O)(=O)O)cc2)c(=O)c1N=Nc1ccc(S(=O)(=O)O)cc1
inactive: [1] | [2] | [3] | [4] | [5] | [6] | [7] | [8] | [9] | [10] | [11] | [12] | [13] | [14] | [15] | [17] | [18] | [19]

O=C(N[C@@H](c1ccccc1)[C@@H]1CCCCN1)c1cccc(C(F)(F)F)c1Cl
inactive: [1] | [5] | [7] | [8] | [9] | [11] | [18]
active: [2] 20 µM | [3] 13.7 µM | [4] 20 µM | [6] 34.3 µM | [10] 33.2 µM | [12] 33.5 µM | [13] 34.7 µM | [14] 36.7 µM | [15] 32.4 µM | [16] 28.7 µM | [17] 33.3 µM | [19] 24 µM

COc1ccc(OC(F)(F)F)cc1CN[C@H]1CCCN[C@H]1c1ccccc1
inactive: [1] | [20] | [4] | [6] | [9] | [10] | [11] | [12] | [13] | [14] | [15] | [17] | [18] | [19]
active: [2] 15 µM | [3] 3.29 µM | [7] 17.8 µM | [8] 20 µM

Cc1cn([C@H]2C=C[C@@H](CO)O2)c(=O)[nH]c1=O
inactive: [1] | [2] | [3] | [4] | [5] | [6] | [7] | [8] | [9] | [10] | [11] | [12] | [13] | [14] | [15] | [16] | [17] | [18] | [19]
